Test results: PubChem BioAssay (NCI)
This is part of a sample that, as a whole, favours compounds with a hit. Of some 83,000 tested, about 20% had one in any assay.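 Cells were grown in 96-well plates and exposed to the test compound at a single concentration for 48 hours; results are reported as percent growth, with values below 10 considered active.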 Calls of active or inactive are those of the source.

Experiments:
Assay in all cases: NCI-60 one-dose screen, 48 h (100 = growth as untreated, 0 = no growth, -100 = all killed)
Settings in all cases: 10 µM unless noted
SK-MEL-2 melanoma = system: SK-MEL-2 melanoma
EKVX NSCLC = system: EKVX NSCLC
SN12C renal = system: SN12C renal
UO-31 renal = system: UO-31 renal
TK-10 renal = system: TK-10 renal
ACHN renal = system: ACHN renal
CAKI-1 renal = system: CAKI-1 renal
A498 renal = system: A498 renal
CCRF-CEM leukemia = system: CCRF-CEM leukemia
MOLT-4 leukemia = system: MOLT-4 leukemia

Measured: growth

CC(C)OC(=O)c1ccc2[nH]c(O)c(C(=Nc3ccc(N(C)C(=O)CN4CCN(C)CC4)cc3)c3ccccc3)c2c1
active: SK-MEL-2 melanoma -73.6% | EKVX NSCLC -3.97% | SN12C renal 8.95% | UO-31 renal -96.3% | TK-10 renal -90.5% | ACHN renal 2.21% | CAKI-1 renal -93.4% | A498 renal -48.3% | CCRF-CEM leukemia 6.41% | MOLT-4 leukemia -17.9%

CCOC(=O)CNP(=O)(OC[C@@H](Cc1ccccc1)NC(=O)c1cc2ccccc2s1)Oc1ccccc1 (stereo not given in full)
inactive: SK-MEL-2 melanoma 75.9% | EKVX NSCLC 80.6% | SN12C renal 84.9% | UO-31 renal 80.7% | TK-10 renal 109% | ACHN renal 99.9% | CAKI-1 renal 70.6% | A498 renal 38.5% | CCRF-CEM leukemia 86.5% | MOLT-4 leukemia 54.8%

Cc1ccc(-c2csc(NC(=O)CN3CCN(c4cc5c(cc4F)c(=O)c(C(=O)O)cn5C4CC4)CC3)n2)cc1
active: SK-MEL-2 melanoma -13.5% | ACHN renal 4.32% | A498 renal 7.69% | CCRF-CEM leukemia 8.52% | MOLT-4 leukemia 4.51%
inactive: EKVX NSCLC 16.5% | SN12C renal 16.4% | UO-31 renal 12.1% | TK-10 renal 15.9% | CAKI-1 renal 20.8%

Cc1ccc(C(C(N)=O)C(C(N)=O)c2ccccc2)cc1 (stereo not given)
inactive: SK-MEL-2 melanoma 105% | EKVX NSCLC 113% | SN12C renal 112% | UO-31 renal 108% | TK-10 renal 101% | ACHN renal 115% | CAKI-1 renal 101% | A498 renal 116% | CCRF-CEM leukemia 93.4% | MOLT-4 leukemia 100%

CCCCCOc1ccc(C(=O)/C(Br)=C/C(=O)O)cc1
inactive: SK-MEL-2 melanoma 95.2% | EKVX NSCLC 103% | SN12C renal 102% | UO-31 renal 98.6% | TK-10 renal 125% | ACHN renal 94.3% | CAKI-1 renal 81.1% | A498 renal 86.2% | CCRF-CEM leukemia 80.5% | MOLT-4 leukemia 65.4%

CN(C)CCCn1c2c(c3ncccc3c1=O)C(=O)c1ccccc1-2
inactive: SK-MEL-2 melanoma 81.8% | EKVX NSCLC 81.7% | SN12C renal 34.7% | UO-31 renal 32% | TK-10 renal 52.3% | ACHN renal 15.2% | CAKI-1 renal 52.7% | A498 renal 57.5% | CCRF-CEM leukemia 50.4% | MOLT-4 leukemia 17.3%

COc1cc(-c2cc(-c3ccc(N(C)C)cc3)nc(N3CCC(O)CC3)c2C#N)cc(OC)c1OC
active: SK-MEL-2 melanoma -54.2% | UO-31 renal -45.1% | CAKI-1 renal -22.6% | MOLT-4 leukemia 2.62%
inactive: EKVX NSCLC 21.7% | SN12C renal 26.4% | TK-10 renal 14.9% | ACHN renal 15.1% | A498 renal 26.3% | CCRF-CEM leukemia 26.6%

c1ccc(C2=NN[C@H](c3cn(-c4ccccc4)nc3-c3ccccc3)C2)cc1
active: UO-31 renal 9.32% | ACHN renal -4.87% | CAKI-1 renal 4.95%
inactive: SK-MEL-2 melanoma 54.8% | EKVX NSCLC 41.4% | SN12C renal 46.6% | TK-10 renal 17.9% | A498 renal 54.5% | CCRF-CEM leukemia 89.3% | MOLT-4 leukemia 80.5%

C=CC(=O)NCc1ccc(Nc2nccc(-c3ccc(N4CCCC4)c(C#N)c3)n2)cc1
inactive: SK-MEL-2 melanoma 35.8% | EKVX NSCLC 62.8% | SN12C renal 41.3% | UO-31 renal 17.5% | TK-10 renal 37.3% | ACHN renal 20.4% | A498 renal 54% | CCRF-CEM leukemia 49.1% | MOLT-4 leukemia 20%
active: CAKI-1 renal -1.86%

O=C(O)CNC1=C(Cl)C(=O)c2ccccc2C1=O
inactive: SK-MEL-2 melanoma 100% | EKVX NSCLC 98.6% | SN12C renal 92.7% | UO-31 renal 58.9% | TK-10 renal 110% | ACHN renal 91.2% | CAKI-1 renal 76.7% | A498 renal 102% | CCRF-CEM leukemia 91.4% | MOLT-4 leukemia 100%

O=S(=O)(Nc1ccc(Cl)cc1)c1ccc(-c2cnc(C3CC3)o2)cc1
active: A498 renal 0.162%
inactive: SK-MEL-2 melanoma 39.8% | EKVX NSCLC 47.9% | SN12C renal 36.4% | UO-31 renal 41.5% | TK-10 renal 54.2% | ACHN renal 35.4% | CAKI-1 renal 31.6% | CCRF-CEM leukemia 11.4% | MOLT-4 leukemia 14.2%

N#C/C(=C/c1ccc([N+](=O)[O-])cc1)n1nnc2cc(F)c(F)cc21
inactive: SK-MEL-2 melanoma 75.6% | EKVX NSCLC 103% | SN12C renal 61.1% | UO-31 renal 64.7% | TK-10 renal 24.5% | ACHN renal 36.2% | CAKI-1 renal 71.2% | A498 renal 75.3% | CCRF-CEM leukemia 15.1% | MOLT-4 leukemia 38.6%

COc1cc(-c2nc(SCCC(C)C)nc(Nc3ccccc3Cl)c2C#N)cc(OC)c1OC
inactive: SK-MEL-2 melanoma 101% | EKVX NSCLC 93.3% | SN12C renal 90% | UO-31 renal 69.7% | TK-10 renal 125% | ACHN renal 97.1% | CAKI-1 renal 78.9% | A498 renal 85.3% | CCRF-CEM leukemia 92.1% | MOLT-4 leukemia 87.4%

CC[C@@H](C(=O)[C@@H](C)[C@@H](O)[C@H](C)[C@@H]1O[C@@H]([C@@H](CC)C(=O)NCCc2ccc(F)cc2)CC[C@@H]1C)C1O[C@]2(C=CC(=O)[C@]3(CC[C@@](C)([C@H]4CC[C@](O)(CC)[C@H](C)O4)O3)O2)[C@H](C)C[C@@H]1C (stereo not given in full)
inactive: SK-MEL-2 melanoma 53% | EKVX NSCLC 29.6% | SN12C renal 37.7% | UO-31 renal 19.2% | TK-10 renal 16.6% | CAKI-1 renal 14.2% | A498 renal 34.6% | CCRF-CEM leukemia 40.1% | MOLT-4 leukemia 19.2%
active: ACHN renal 9.48%

C=C1CC[C@@H]2[C@](C)(COC(C)=O)[C@H](OC(C)=O)CC[C@@]2(C)[C@@H]1CC(Sc1ccccc1)C1=CCOC1=O (stereo not given in full)
inactive: EKVX NSCLC 57.7% | UO-31 renal 35.6% | TK-10 renal 11.4% | CAKI-1 renal 90.6% | A498 renal 86.3%
active: SK-MEL-2 melanoma -1.66% | SN12C renal 1.3% | ACHN renal -13.7% | CCRF-CEM leukemia -5.24% | MOLT-4 leukemia -3.93%

CNc1nc(S(=O)c2ccc(C#N)cc2)nc2ccccc12 (stereo not given)
inactive: SK-MEL-2 melanoma 105% | EKVX NSCLC 82.2% | SN12C renal 68.9% | UO-31 renal 60.2% | TK-10 renal 109% | ACHN renal 41.8% | CAKI-1 renal 39.9% | A498 renal 86% | CCRF-CEM leukemia 32.2% | MOLT-4 leukemia 68.6%

COc1ccc2nc3ccc(OC)cc3c(SCCCN)c2c1
inactive: SK-MEL-2 melanoma 110% | EKVX NSCLC 87.1% | SN12C renal 67.9% | UO-31 renal 53.3% | TK-10 renal 114% | ACHN renal 43.7% | CAKI-1 renal 74.1% | A498 renal 83.2% | CCRF-CEM leukemia 10.5%
active: MOLT-4 leukemia -5.22%

Nc1nc(=S)c2ncn(C3OC(COP(=O)(O)O)C(O)C3O)c2[nH]1 (stereo not given)
inactive: SK-MEL-2 melanoma 14.9% | EKVX NSCLC 31.8% | SN12C renal 29.8% | UO-31 renal 25.1% | ACHN renal 20% | CAKI-1 renal 16.8% | A498 renal 37.8% | CCRF-CEM leukemia 15.5% | MOLT-4 leukemia 12.7%
active: TK-10 renal 8.92%

O=C(CSc1nc(-c2ccccc2)[nH]c1S(=O)(=O)c1ccccc1)NC1CC1
inactive: SK-MEL-2 melanoma 102% | EKVX NSCLC 65.1% | SN12C renal 96.5% | UO-31 renal 89.2% | TK-10 renal 87.2% | ACHN renal 104% | CAKI-1 renal 99.2% | A498 renal 72.9% | CCRF-CEM leukemia 93.4% | MOLT-4 leukemia 93.8%

CCOC(=O)c1cn2ncnc(Oc3ccc(NC(=O)NC4CCCCC4)c(Cl)c3)c2c1C
inactive: SK-MEL-2 melanoma 103% | EKVX NSCLC 74.3% | SN12C renal 72.8% | UO-31 renal 79% | TK-10 renal 111% | ACHN renal 61.5% | CAKI-1 renal 85% | A498 renal 76.5% | CCRF-CEM leukemia 69.8% | MOLT-4 leukemia 75.1%

COc1ccc(N2CCC(=O)NC2=S)cc1
inactive: SK-MEL-2 melanoma 102% | EKVX NSCLC 102% | SN12C renal 98.3% | UO-31 renal 86.5% | TK-10 renal 100% | ACHN renal 104% | CAKI-1 renal 95.4% | A498 renal 108% | CCRF-CEM leukemia 111% | MOLT-4 leukemia 105%

COc1ccc(/C=N/NC(=O)CCN2c3ccccc3Sc3ccccc32)cc1
inactive: SK-MEL-2 melanoma 95.6% | EKVX NSCLC 79.7% | SN12C renal 88.1% | UO-31 renal 66.5% | TK-10 renal 111% | ACHN renal 86.6% | CAKI-1 renal 41.5% | A498 renal 55.7% | CCRF-CEM leukemia 82.7% | MOLT-4 leukemia 97.8%

COc1ccc(OC)c(C(=O)/C=C/c2cc3c(c(OC)c2OC)OCO3)c1
inactive: SK-MEL-2 melanoma 83.6% | EKVX NSCLC 73% | SN12C renal 74.7% | UO-31 renal 63.6% | TK-10 renal 122% | ACHN renal 68% | CAKI-1 renal 52% | A498 renal 69.9% | CCRF-CEM leukemia 40.1% | MOLT-4 leukemia 52.8%

Brc1ccc(-n2cc(-c3nn[nH]n3)c(-c3cccs3)n2)cc1
inactive: SK-MEL-2 melanoma 101% | EKVX NSCLC 90.5% | SN12C renal 88.9% | UO-31 renal 63.7% | TK-10 renal 104% | ACHN renal 89.4% | CAKI-1 renal 91.1% | A498 renal 81.5% | CCRF-CEM leukemia 103% | MOLT-4 leukemia 101%

CC(C)n1cnc2c(=S)nc[nH]c21
inactive: SK-MEL-2 melanoma 114% | EKVX NSCLC 98% | SN12C renal 108% | UO-31 renal 92% | TK-10 renal 109% | ACHN renal 93.7% | CAKI-1 renal 73.1% | A498 renal 127% | CCRF-CEM leukemia 90.9% | MOLT-4 leukemia 56.6%

C#CCOc1cccc(Nc2ncnc3ccc(NC(=O)CCl)cc23)c1
active: SK-MEL-2 melanoma -47.9% | EKVX NSCLC -45.2% | SN12C renal -24.7% | UO-31 renal -87.8% | TK-10 renal -60.8% | ACHN renal -80.8% | CAKI-1 renal 1.72% | A498 renal -2.12% | CCRF-CEM leukemia -56.9% | MOLT-4 leukemia -25.1%

CCOC(=O)c1c(NC(=O)c2ccc(C(C)C)cc2)sc2c(CN(C)C)c(O)ccc12
active: CCRF-CEM leukemia 8.75% | MOLT-4 leukemia -21%
inactive: SK-MEL-2 melanoma 88.3% | EKVX NSCLC 97.1% | SN12C renal 82% | UO-31 renal 70.5% | TK-10 renal 107% | ACHN renal 37.8% | CAKI-1 renal 75.7% | A498 renal 41.5%
